# Results as given in PubChem BioAssay AID1645838 (ICCB-Longwood Screening Facility, Harvard Medical School, 2021).
# Values joined by “and” are separate entries in the source; they are usually repeats but may differ in a detail not shown here. Identical values can stand only once. About 100 (5%) of roughly 2,000 compounds were called active. No stated cut-off is given here; in the data, active means z-score above about 2; inactive means the rest. What follows is part of a selection rich in actives, with near analogues and random picks from the rest. A structure can be active in one record and inactive in another.
# Test: modulators of mitochondrial supercomplex assembly, cell-based, luminescence, Hoechst nuclei count (AID 1645838);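 further: control cybrid cells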;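 on z-score: higher means more mitochondrial supercomplex formation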
# Details: Cells, luminescence/Hoechst cell count ratio, supercomplex reporter; for z-score: stronger effect = higher value; for cell count: measured here: cell number, Hoechst nuclei count
# [1] = library stock concentration (final well concentration not given) 80 uM
# [2] = library stock concentration (final well concentration not given) 400 uM
# [3] = library stock concentration (final well concentration not given) 2 mM
# [4] = library stock concentration (final well concentration not given) 10 mM
# [5] = library stock concentration (final well concentration not given) 46 uM
# [6] = library stock concentration (final well concentration not given) 278 uM
# [7] = library stock concentration (final well concentration not given) 1.67 mM
structure (smiles),measurement,setting,value
CCCCCCNC(=O)Nc1ccc(S(=O)(=O)Nc2ccc(CCNCC(O)COc3ccc(O)cc3)cc2)cc1 (stereo not given),z-score,[1],-0.212 (inactive)
same,z-score,[2],0.0631 (inactive)
same,z-score,[3],-0.344 (inactive)
same,z-score,[4],0.114 (inactive)
same,cell count,[1],5240
same,cell count,[2],4980
same,cell count,[3],5190
same,cell count,[4],4950
N#Cc1cccc(C#N)c1-c1nc2c3ccccc3c3cc(Cl)ccc3c2[nH]1,z-score,[5],-0.238 (inactive)
same,z-score,[6],-0.156 (inactive)
same,z-score,[7],-0.196 (inactive)
same,z-score,[4],0.519 (inactive)
same,cell count,[5],6980
same,cell count,[6],6500
same,cell count,[7],7350
same,cell count,[4],6120
CCOc1ccc(-n2c(C(C)N(Cc3cccnc3)C(=O)Cc3ccc(F)c(C(F)(F)F)c3)nc3ncccc3c2=O)cc1 (stereo not given),z-score,[1],-0.219 (inactive)
same,z-score,[2],-0.0969 (inactive)
same,z-score,[3],0.0541 (inactive)
same,z-score,[4],-0.0286 (inactive)
same,cell count,[1],5590
same,cell count,[2],5490
same,cell count,[3],5970
same,cell count,[4],4780
CCOc1ccc(-n2c(C(C)N(Cc3cccnc3)C(=O)Cc3ccc(OC(F)(F)F)cc3)nc3ncccc3c2=O)cc1 (stereo not given),z-score,[1],0.00539 (inactive)
same,z-score,[2],0.51 (inactive)
same,z-score,[3],-0.332 (inactive)
same,z-score,[4],-0.306 (inactive)
same,cell count,[1],4950
same,cell count,[2],4820
same,cell count,[3],4910
same,cell count,[4],4660
COc1ccccc1Oc1ccc(N(Cc2cccnc2)S(=O)(=O)CC(F)(F)F)cc1,z-score,[5],0.268 (inactive)
same,z-score,[6],-0.0606 (inactive)
same,z-score,[7],2 (active)
same,z-score,[4],0.543 (inactive)
same,cell count,[5],6460
same,cell count,[6],6750
same,cell count,[7],6250
same,cell count,[4],5860
CCCCCCCCCCCCCCCCC/C=C/C(=O)O,z-score,,0.212 (inactive)
same,cell count,,4980
Cc1nc(Nc2ncc(C(=O)Nc3c(C)cccc3Cl)s2)cc(N2CCN(CCO)CC2)n1,outcome,library stock 10 mM,inactive; censored for cell count
same,z-score,[5],-0.0819 (inactive)
same,z-score,[1],3.96 (active)
same,z-score,[6],0.412 (inactive)
same,z-score,[2],5.15 (active)
same,z-score,[7],3.64 (active)
same,z-score,[3],6.64 (active)
same,z-score,[4],3.97 (active)
same,cell count,[5],4850
same,cell count,[1],2250
same,cell count,[6],4290
same,cell count,[2],1990
same,cell count,[7],2120
same,cell count,[3],1770
same,cell count,[4],1700
CCCCC[C@@H](O)/C=C/[C@H]1[C@H](C/C=C\CCCC(=O)O)C(=O)C[C@@H]1O,z-score,,-0.0856 (inactive)
same,cell count,,5040
CCC(=O)NCC1CC1c1cccc2c1CCO2 (stereo not given),z-score,[5],0.0958 (inactive)
same,z-score,[6],0.113 (inactive)
same,z-score,[7],-0.0496 (inactive)
same,z-score,[4],-0.0795 (inactive)
same,cell count,[5],6660
same,cell count,[6],6440
same,cell count,[7],7030
same,cell count,[4],7060
O=c1cc(N2CCOCC2)oc2c(-c3cccc4c3sc3ccccc34)cccc12,z-score,[1],-0.493 (inactive) and 0.0213 (inactive)
same,z-score,[2],-0.14 (inactive) and 0.291 (inactive)
same,z-score,[3],1.89 (inactive) and 3.23 (active)
same,z-score,[4],0.374 (inactive) and 11.4 (active)
same,cell count,[1],4940 and 6230
same,cell count,[2],4400 and 5530
same,cell count,[3],3070 and 3850
same,cell count,[4],4020 and 1970
O=c1cc(N2CCOCC2)oc2c1ccc1ccccc12,z-score,[5],-0.263 (inactive)
same,z-score,[6],0.075 (inactive)
same,z-score,[7],0.0237 (inactive)
same,z-score,[4],-0.121 (inactive)
same,cell count,[5],6320
same,cell count,[6],6310
same,cell count,[7],6270
same,cell count,[4],6380
O=c1cc(N2CCOCC2)oc2c(-c3ccccc3)cccc12,z-score,,0.00801 (inactive)
same,cell count,,5270
